From PubChem BioAssay (NCI)
This is part of a sample that, as a whole, favours compounds with a hit. Of some 83,000 tested, about 20% had one in any assay.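 Treatment: one concentration, 48 hours, 96-well format. Scoring: percent growth, with anything below 10 considered active.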 Values without a mark were called inactive. Activity calls are given as the source filed them.

Test system: SNB-75 CNS
Experiment: NCI-60 one-dose screen, 48 h (100 = growth as untreated, 0 = no growth, -100 = all killed)
Conditions: 10 µM unless noted
Description: Growth inhibition of the SNB-75 human tumor cell line is measured as a screen for anti-cancer activity. Cells are grown in 96 well plates and exposed to the test compound for 48 hours. Compounds are tested at a single concentration, which is 10^-5 M for most compounds. The reported endpoint is percent growth (GI% or GIPRCNT), where numbers from 0 - 100% represent growth inhibition, and numbers from -100% - 0 represent cell death. For example, a value of 40 represents 60% growth inhibition. A value of 0 means no net growth occurred over the course of the experiment. A value of -40 indicates 40% of cells at the beginning of the experiment died by the end of the experiment. A value of -100 means all cells are dead at the end of the experiment.
NCI-60 Human Tumor Cell Lines Screen was performed using the standard one-dose NCI protocol, which is described in more detail at https://dtp.cancer.gov/discovery_development/nci-60/default.htm.
Compounds with GIPRCNT values below 10 were considered active. Activity score was based on GIPRCNT using the following formula: […]
Score is 0 for GIPRCNT values of 100 or above, 50 for GIPRCNT values of 0, and 100 for GIPRCNT values of -100.

For `CCCCCCCCCCCCOC(=N)N(C)C`, which growth is on record?
The growth was 85.8%.

How did the growth turn out when `Nc1ncn([C@@H]2O[C@H](CO)[C@@H](O)C2(F)F)c(=O)n1` was run?
The growth was 65%.

Which growth does the source give for `COc1ccc2oc(=O)cc(CN3C(=O)S/C(=C\c4ccc(Cl)cc4)C3=O)c2c1` here?
Its growth is 98.7%.

For `COc1cc(-c2nc3c(c(C)nc4c3nnn4-c3ccccc3)c(=O)o2)cc(OC)c1OC`, which growth is on record?
Its growth is 89.6%.

For `COc1cc2ncnc(Nc3ccc4c(cnn4C(=O)Nc4ccccc4)c3)c2cc1OC`, which growth is on record?
The growth was 114%.

For `Cc1nc(N)sc1C(=O)NCCO`, which growth is on record?
The growth was 105%.

How did the growth turn out when `O=c1oc2ccc3ccccc3c2cc1-c1ccnc2[nH]c(=S)[nH]c(=O)c12` was run?
Its growth is 98.9%.

For `CCCCCCCCc1ccc(OCCOCC[N+](C)(C)CC)cc1` (tested in a mixture with another compound), which growth is on record?
Its growth is 9.08% (active).

`COc1ccc(C(=O)c2no[n+]([O-])c2C(=O)c2ccc(OC)cc2)cc1` was tested. Which growth did it give?
The growth was -99.3% (active).

`CC(=O)Nc1nc(C)c(C(=O)N/N=C/c2cccs2)s1` was tested. Which growth did it give?
Its growth is 72%.

`CCOC(=O)c1cc(C(=O)c2ccc(Br)cc2)n2cc(C)cc(C)c12` was tested. Which growth did it give?
Its growth is 82.8%.

How did the growth turn out when `COc1ccc(-c2nc(Nc3nc4ccccc4[nH]3)nc(N)c2C#N)cc1` was run?
Its growth is 84.9%.

With `CCCCCC(=C/c1ccccc1)/C=N/N=C(N)N` as the molecule, how does the growth read?
Its growth is 56.6%.

`CC(=O)C(CO)C(=O)Nc1ccccc1` (stereo not given) was tested. Which growth did it give?
Its growth is 63.3%.

With `Oc1ccc2ccccc2c1/C=N\Nc1ccccn1` as the molecule, how does the growth read?
The growth was -7.53% (active).

Which growth does the source give for `COc1cccc2c1n([O-])c1cccc(OC)c1[n+]2=O` here?
The growth was 87%.

With `COc1cc(N)c2nccc(C)c2c1OC` as the molecule, how does the growth read?
The growth was 103%.

`COc1ccc(OC)c(Cn2cc3c(c2)-c2oncc2CC3)c1` was tested. Which growth did it give?
Its growth is -1.67% (active).

How did the growth turn out when `CCc1c(C)c2ccc(OCC(=O)N=Nc3c(O)[nH]c4ccccc34)c(C)c2oc1=O` was run?
The growth was 30.7%.

`CCC(C)C1NC(=O)C(CCCCN)NC(=O)C(CCCCN)NC(=O)C(CC(C)C)NC(=O)C(CCCCN)NC(=O)C(C(C)CC)NC(=O)C(C(C)C)NC(=O)C(C(C)CC)NC(=O)C(CCCCN)NC(=O)C(CCCCN)NC(=O)C(C)NC(=O)C(CCCCN)NC(=O)C(CC(C)C)NC1=O` (stereo not given) was tested. Which growth did it give?
The growth was 36.9%.

For `CC(C)(C)C(=O)CCCCCCCC/C=C/CCCC(O)c1ccco1` (stereo not given), which growth is on record?
Its growth is 101%.

How did the growth turn out when `COC(c1ccccc1)C(Br)C(=O)c1ccccc1` (stereo not given) was run?
Its growth is 86.5%.

`CCC(C)(C)c1ccc(OCCCCCCN2CCN(c3ccc(C)c(Cl)c3)CC2)cc1` was tested. Which growth did it give?
The growth was 92.2%.

For `CC[C@H](Nc1ncnc2nc[nH]c12)c1nc2cccc(NCc3ccc(C(=O)NO)nc3)c2c(=O)n1-c1ccccc1`, which growth is on record?
The growth was 5.43% (active).

`C[n+]1c2ccccc2c(Nc2ccc(NS(=O)(=O)CCCCN=C(N)N)cc2)c2ccc(N)cc21` was tested. Which growth did it give?
Its growth is 37.7%.

For `C/C(=C\c1ccc2ccccc2c1)[N+](=O)[O-]`, which growth is on record?
The growth was 78%.

`O=C(N/N=C\c1ccc(Cl)cc1)C(=O)N/N=C\c1ccc(Cl)cc1` was tested. Which growth did it give?
The growth was 88.3%.

With `O=C1Nc2c(c(=O)n(-c3ccccc3)c3ccccc23)C(c2ccc(Cl)cc2)N1` (stereo not given) as the molecule, how does the growth read?
Its growth is 80.7%.

Which growth does the source give for `O=C(O)CC1Cc2ccccc2C1C(=O)O` (stereo not given) here?
The growth was 92.4%.

For `O=C(CCC(=O)N(CCO)CCO)N(CCO)CCO`, which growth is on record?
The growth was 94%.

How did the growth turn out when `C=C1CCC2C3(C)COC(c4ccccc4)OC3CCC2(C)C1C/C=C1/C(=O)OCC1O` (stereo not given) was run?
Its growth is 35.9%.

How did the growth turn out when `COC(=O)C(N)CC(C)C` (stereo not given) was run?
Its growth is 93.9%.

Which growth does the source give for `CN(CCC#N)c1ccc(/C=C(\C#N)c2cccc(C(F)(F)F)c2)cc1` here?
The growth was 90.1%.

For `O=C1C(Cl)=C(Nc2ccc(Nc3ccccc3)c(NC3=C(Cl)C(=O)c4ccccc4C3=O)c2)C(=O)c2ccccc21`, which growth is on record?
Its growth is 81.3%.

For `Cc1ccc(OCCn2ccc(=O)n(CCOc3ccc(Cl)cc3C(=O)c3cc(C)cc(C)c3)c2=O)cc1`, which growth is on record?
The growth was 33.5%.

With `COc1ccc2c(N)ncc(C#Cc3cc(C(=O)Nc4ccc(CN5CCN(C)CC5)c(C(F)(F)F)c4)cnc3C)c2c1` as the molecule, how does the growth read?
Its growth is -11.1% (active).

How did the growth turn out when `COc1ccc(CNCCCN2C(=O)c3ccc4c5c(ccc(c35)C2=O)C(=O)N(CCCNCc2ccc(OC)c(OC)c2OC)C4=O)c(OC)c1OC` was run?
The growth was -96.8% (active).

How did the growth turn out when `S=C(N/N=C/c1cc(Cl)cc(Cl)c1)NC12CC3CC(CC(C3)C1)C2` was run?
The growth was 45.6%.

`CC1=C[C@@H]2c3c(c(O)c(O)c4oc5cc(O)cc(O)c5c(=O)c34)[C@@H](c3cc(O)c(O)c4oc5cc(O)cc(O)c5c(=O)c34)[C@@H]2C(C)(C)C1` was tested. Which growth did it give?
The growth was 16.7%.

Which growth does the source give for `COc1cc(OC)c(NC(=O)n2ncc3cc(Nc4ncnc5ccccc45)ccc32)cc1Cl` here?
The growth was 118%.
